In PubChem BioAssay (NCI):
The panel holds about 83,000 compounds, 20% with a hit somewhere; the sample as a whole holds those more often.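 The test compound was applied at a single concentration to cells in 96-well plates for 48 hours, and percent growth was recorded.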 The source made the active and inactive calls. The calls were made as follows: active = growth percent below 10; inactive = the rest.

Assays:
Experiment in all cases: NCI-60 one-dose screen, 48 h (100 = growth as untreated, 0 = no growth, -100 = all killed)
Settings in all cases: 10 µM unless noted
RPMI-8226 leukemia = tested on: RPMI-8226 leukemia
OVCAR-8 ovarian = tested on: OVCAR-8 ovarian
OVCAR-5 ovarian = tested on: OVCAR-5 ovarian
OVCAR-4 ovarian = tested on: OVCAR-4 ovarian
SK-OV-3 ovarian = tested on: SK-OV-3 ovarian
IGROV1 ovarian = tested on: IGROV1 ovarian
OVCAR-3 ovarian = tested on: OVCAR-3 ovarian
HS 578T breast = tested on: HS 578T breast
NCI/ADR-RES ovarian = tested on: NCI/ADR-RES ovarian
T-47D breast = tested on: T-47D breast
BT-549 breast = tested on: BT-549 breast
MDA-MB-435 melanoma = tested on: MDA-MB-435 melanoma
SW-620 colon = tested on: SW-620 colon
MCF7 breast = tested on: MCF7 breast
HCT-116 colon = tested on: HCT-116 colon
HCC-2998 colon = tested on: HCC-2998 colon
KM12 colon = tested on: KM12 colon

Measured: growth

Nc1ncc(-c2ccc3ncnc(Nc4ccc(F)c(Cl)c4)c3c2)cn1
inactive: RPMI-8226 leukemia 50% | OVCAR-8 ovarian 61.3% | OVCAR-5 ovarian 80.3% | SK-OV-3 ovarian 65.7% | HS 578T breast 34.6% | NCI/ADR-RES ovarian 59.4% | T-47D breast 26% | BT-549 breast 22.5% | MDA-MB-435 melanoma 84% | SW-620 colon 66.4% | MCF7 breast 27.1% | HCT-116 colon 21% | HCC-2998 colon 83.9% | KM12 colon 66.1%
active: OVCAR-4 ovarian -17.3% | IGROV1 ovarian 1.68% | OVCAR-3 ovarian -57.4%

O=C(C[n+]1ccccc1Cl)c1ccc2c(c1)CCCC2
inactive: RPMI-8226 leukemia 90.3% | OVCAR-8 ovarian 102% | OVCAR-5 ovarian 102% | OVCAR-4 ovarian 83.6% | SK-OV-3 ovarian 99.7% | IGROV1 ovarian 107% | OVCAR-3 ovarian 93.6% | HS 578T breast 111% | NCI/ADR-RES ovarian 109% | T-47D breast 79.6% | MDA-MB-435 melanoma 92.1% | SW-620 colon 82.8% | MCF7 breast 95.8% | HCT-116 colon 80.3% | KM12 colon 82.2%

COc1ccc(C2CC(c3cc(Cl)c(C)cc3OC)=NN2c2ccc(S(N)(=O)=O)cc2)cc1OC (stereo unspecified)
inactive: RPMI-8226 leukemia 91% | OVCAR-8 ovarian 73.8% | OVCAR-5 ovarian 70.6% | OVCAR-4 ovarian 87.8% | SK-OV-3 ovarian 116% | IGROV1 ovarian 79.1% | OVCAR-3 ovarian 103% | HS 578T breast 101% | NCI/ADR-RES ovarian 77.2% | BT-549 breast 83.2% | MDA-MB-435 melanoma 95.8% | SW-620 colon 93.6% | MCF7 breast 80.4% | HCT-116 colon 56.7% | HCC-2998 colon 99.9% | KM12 colon 91.8%

Cc1cc(C)c(O)c(C(=O)CC(Br)C(=O)O)c1 (stereo unspecified)
inactive: RPMI-8226 leukemia 35.8% | OVCAR-8 ovarian 105% | OVCAR-5 ovarian 106% | OVCAR-4 ovarian 106% | SK-OV-3 ovarian 103% | IGROV1 ovarian 106% | OVCAR-3 ovarian 108% | HS 578T breast 107% | NCI/ADR-RES ovarian 103% | T-47D breast 92.9% | BT-549 breast 97.6% | MDA-MB-435 melanoma 102% | SW-620 colon 116% | MCF7 breast 66.6% | HCT-116 colon 99.3% | HCC-2998 colon 93.3% | KM12 colon 97.9%

c1coc(CSc2ncnc3nc[nH]c23)c1
inactive: RPMI-8226 leukemia 107% | OVCAR-8 ovarian 90.3% | OVCAR-5 ovarian 103% | OVCAR-4 ovarian 99% | SK-OV-3 ovarian 95.7% | IGROV1 ovarian 97.1% | OVCAR-3 ovarian 107% | HS 578T breast 106% | NCI/ADR-RES ovarian 106% | T-47D breast 93.6% | BT-549 breast 120% | SW-620 colon 97.9% | MCF7 breast 89.9% | HCT-116 colon 97.7% | HCC-2998 colon 107% | KM12 colon 102%

CC(C)CCC[C@@H](C)[C@H]1CC[C@H]2[C@@H]3CC=C4N(c5ccccc5)C(=O)CC[C@]4(C)[C@H]3CC[C@]12C
inactive: RPMI-8226 leukemia 97.8% | OVCAR-8 ovarian 109% | OVCAR-5 ovarian 102% | OVCAR-4 ovarian 103% | SK-OV-3 ovarian 103% | IGROV1 ovarian 99.1% | OVCAR-3 ovarian 92.1% | HS 578T breast 109% | NCI/ADR-RES ovarian 98.9% | T-47D breast 95% | MDA-MB-435 melanoma 100% | SW-620 colon 99.8% | MCF7 breast 89.5% | HCT-116 colon 99.2% | HCC-2998 colon 102% | KM12 colon 105%

COc1ccc(C(=O)NC(=O)Nc2ccc3c(c2)NC(=O)/C3=C\c2[nH]c(C)c(C(=O)O)c2C)c(F)c1
inactive: OVCAR-8 ovarian 56.4% | OVCAR-5 ovarian 98.8% | OVCAR-4 ovarian 12% | SK-OV-3 ovarian 74.1% | IGROV1 ovarian 46.8% | HS 578T breast 49.4% | NCI/ADR-RES ovarian 74.1% | T-47D breast 58.5% | BT-549 breast 21.7% | MDA-MB-435 melanoma 66.4% | SW-620 colon 55% | MCF7 breast 74.8% | HCT-116 colon 59.6% | HCC-2998 colon 46.6% | KM12 colon 26.3%
active: RPMI-8226 leukemia 6.29% | OVCAR-3 ovarian 5.25%

C=CCn1c(SCC(=O)Nc2ccc(C(=O)/C=C/c3cc(OC)c(OC)c(OC)c3)cc2)nnc1-c1ccc(OC)cc1
active: RPMI-8226 leukemia -33.1% | OVCAR-8 ovarian 7.47% | OVCAR-5 ovarian 9.19% | IGROV1 ovarian -3.21% | OVCAR-3 ovarian -45.9% | BT-549 breast -23.8% | MDA-MB-435 melanoma -38.1% | SW-620 colon -6.73% | MCF7 breast 0.763% | HCT-116 colon -29.4% | HCC-2998 colon -65.8% | KM12 colon -33.7%
inactive: OVCAR-4 ovarian 19.3% | SK-OV-3 ovarian 16.6% | HS 578T breast 32.5% | NCI/ADR-RES ovarian 20.1%

O=C(Nc1ccc(-n2cc(-c3ccncc3)c(-c3ccc(O)c(Cl)c3)n2)cc1)Nc1cc(C(F)(F)F)cc(C(F)(F)F)c1
inactive: RPMI-8226 leukemia 45% | OVCAR-8 ovarian 56.4% | OVCAR-5 ovarian 75.7% | OVCAR-4 ovarian 82.2% | SK-OV-3 ovarian 81.7% | IGROV1 ovarian 56.3% | OVCAR-3 ovarian 33.3% | NCI/ADR-RES ovarian 55% | T-47D breast 33.2% | BT-549 breast 20.4% | MDA-MB-435 melanoma 54.6% | SW-620 colon 73.9% | MCF7 breast 55.7% | HCT-116 colon 53.3% | HCC-2998 colon 79% | KM12 colon 48.7%
